# In PubChem BioAssay (NCATS):
# Several values for one entry are separate records, joined by “and”; a condition that tells them apart may be missing. Identical values can stand only once. Inconclusive results are not listed. A call without a number means that no potency is given here. Activity calls are given as the source filed them. Unless noted, the call rests on the fitted dose curve; in most records, active means well fitted curve in the direction sought with a large enough effect; inconclusive means small, poorly fitted or top-dose-only effect, or another doubt; inactive means no such curve, though single readings can be large; an effect the other way counts as inactive or inconclusive.
# What was measured:
# [1] = molecular target: phosphoglycerate mutase (Leishmania major) (UniProt Q4Q090); assay: qHTS Validation Assay to Find Inhibitors of Phosphoglycerate Mutase (AID 504548);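 further: end-point luminescence from Kinase-GloPlus after the PGAM reaction; series mostly up to about 58 µM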
# phosphoglycerate mutase (Leishmania major), sequence (Q4Q090 1-553): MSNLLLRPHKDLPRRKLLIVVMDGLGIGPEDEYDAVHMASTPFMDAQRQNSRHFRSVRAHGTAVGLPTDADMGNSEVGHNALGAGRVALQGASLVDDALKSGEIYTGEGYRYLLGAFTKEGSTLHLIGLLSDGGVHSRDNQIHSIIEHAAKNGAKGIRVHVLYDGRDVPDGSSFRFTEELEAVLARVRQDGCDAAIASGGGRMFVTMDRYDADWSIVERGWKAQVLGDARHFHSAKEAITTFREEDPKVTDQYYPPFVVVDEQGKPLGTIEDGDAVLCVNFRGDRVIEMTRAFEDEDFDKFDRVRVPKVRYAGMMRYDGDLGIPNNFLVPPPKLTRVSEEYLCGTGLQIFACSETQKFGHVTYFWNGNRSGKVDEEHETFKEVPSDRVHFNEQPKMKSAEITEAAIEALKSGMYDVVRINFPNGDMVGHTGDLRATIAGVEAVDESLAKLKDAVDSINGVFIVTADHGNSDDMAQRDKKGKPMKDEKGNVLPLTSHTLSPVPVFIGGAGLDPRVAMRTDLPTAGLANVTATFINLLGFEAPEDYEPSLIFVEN
# Procedure, shortened: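 Inhibition of L. major PGAM was assessed by Kinase-GloPlus luminescence following a 45-minute room-temperature reaction with enzyme at 1.25nM final.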
# [2] = molecular target: Ubiquitin carboxyl-terminal hydrolase 1 (Homo sapiens) (UniProt O94782); assay: Inhibitors of USP1/UAF1: Pilot qHTS (AID 504865); further: nearly all actives have a fitted effect of over 35% in size; further: potency means the concentration at half of the fitted maximal effect
# Ubiquitin carboxyl-terminal hydrolase 1 (Homo sapiens), sequence (O94782 whole entry, looked up): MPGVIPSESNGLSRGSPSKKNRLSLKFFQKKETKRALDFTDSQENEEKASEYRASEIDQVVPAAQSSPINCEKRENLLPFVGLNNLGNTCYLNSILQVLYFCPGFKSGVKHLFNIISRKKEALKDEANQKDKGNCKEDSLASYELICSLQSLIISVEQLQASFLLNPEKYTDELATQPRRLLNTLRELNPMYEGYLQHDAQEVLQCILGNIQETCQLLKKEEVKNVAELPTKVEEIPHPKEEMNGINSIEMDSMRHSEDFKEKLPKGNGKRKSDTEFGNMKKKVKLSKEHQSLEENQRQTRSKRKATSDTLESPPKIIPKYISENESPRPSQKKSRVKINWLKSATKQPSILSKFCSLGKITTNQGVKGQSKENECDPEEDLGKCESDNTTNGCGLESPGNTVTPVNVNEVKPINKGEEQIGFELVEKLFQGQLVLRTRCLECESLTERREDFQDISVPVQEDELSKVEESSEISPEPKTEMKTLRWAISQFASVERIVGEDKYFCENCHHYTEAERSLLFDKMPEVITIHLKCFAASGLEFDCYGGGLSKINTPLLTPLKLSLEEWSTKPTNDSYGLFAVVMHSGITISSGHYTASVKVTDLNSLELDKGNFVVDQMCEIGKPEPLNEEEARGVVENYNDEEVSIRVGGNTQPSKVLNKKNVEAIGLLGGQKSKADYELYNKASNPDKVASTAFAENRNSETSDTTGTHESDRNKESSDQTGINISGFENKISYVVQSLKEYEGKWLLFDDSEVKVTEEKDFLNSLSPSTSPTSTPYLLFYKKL
# Procedure, shortened: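 USP1/UAF1 complex at 1 nM preincubated 15 min at room temperature with compound, then Ub-Rho substrate added at 150 nM final. Fluorescence (480/540 nm) read kinetically in 50 mM HEPES pH 7.8, 0.5 mM EDTA, 1 mM TCEP, 0.1 mg/ml BSA, 0.01% Tween-20.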
# [3] = qHTS for Inhibitors of ATXN expression: Validation of Cytotoxic Assay (AID 588349)
# Procedure, shortened: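 Cytotoxicity counter-screen: HEK293 cells exposed to compound titrations, 72 hr, 37 degrees C. Read-out is intracellular ATP (CellTiter Glo luminescence) as a viability measure.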
# [4] = qHTS for Inhibitors of ATXN expression: Validation (AID 588378); further: nearly all actives have a fitted effect of over 75% in size; further: potency means the concentration at half of the fitted maximal effect
# Procedure, shortened: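 HEK293 cells carrying ATXN2-firefly luciferase reporter, treated with compound 24 h at 37 °C. Viability read first by CellTiter-Fluor (405/525 nm), then reporter expression by Bright-Glo luminescence; controls were a known ATXN2 expression inhibitor and a luciferase inhibitor.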
# [5] = molecular target: Glucocorticoid receptor (Homo sapiens) (UniProt P04150); assay: qHTS assay for small molecule agonists of glucocorticoid receptor signaling (AID 588532; active means well fitted curve in the direction sought with a large enough effect in the signal ratio, with a control signal flat; the % refers to the signal ratio); conditions: HeLa MMTV-bla, beta-lactamase ratio, agonist, 18 h; activation: stronger effect = higher value, percent of dexamethasone control, DMSO zero
# Glucocorticoid receptor (Homo sapiens), sequence (P04150 whole entry, looked up): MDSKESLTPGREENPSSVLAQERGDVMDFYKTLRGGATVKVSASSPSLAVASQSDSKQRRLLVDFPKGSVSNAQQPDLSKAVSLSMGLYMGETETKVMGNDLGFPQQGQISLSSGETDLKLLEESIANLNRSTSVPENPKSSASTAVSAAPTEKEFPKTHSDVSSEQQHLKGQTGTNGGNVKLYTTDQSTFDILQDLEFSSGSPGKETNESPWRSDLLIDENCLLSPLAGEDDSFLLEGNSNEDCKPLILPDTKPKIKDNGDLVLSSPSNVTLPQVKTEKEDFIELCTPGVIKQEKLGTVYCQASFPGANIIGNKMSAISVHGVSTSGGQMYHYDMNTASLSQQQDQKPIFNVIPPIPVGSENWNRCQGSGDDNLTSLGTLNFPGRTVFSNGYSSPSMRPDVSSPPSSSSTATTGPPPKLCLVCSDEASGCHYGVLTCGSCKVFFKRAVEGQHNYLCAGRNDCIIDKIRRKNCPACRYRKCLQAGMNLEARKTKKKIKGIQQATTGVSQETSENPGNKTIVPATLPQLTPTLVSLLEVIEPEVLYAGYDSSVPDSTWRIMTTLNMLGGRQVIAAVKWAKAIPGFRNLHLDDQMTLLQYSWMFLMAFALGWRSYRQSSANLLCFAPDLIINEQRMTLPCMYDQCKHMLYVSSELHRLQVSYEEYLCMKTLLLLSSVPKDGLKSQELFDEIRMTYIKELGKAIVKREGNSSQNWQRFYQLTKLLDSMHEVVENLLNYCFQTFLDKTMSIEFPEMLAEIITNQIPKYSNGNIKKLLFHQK
# Procedure, shortened: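 MMTV-bla HeLa beta-lactamase reporter cells in 1% charcoal/dextran FBS medium, compounds up to 92 uM for 18 h at 37 C, CCF4 readout; normalized to 0.1 uM dexamethasone (100%), EC50 and efficacy from Hill fits.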
# [6] = molecular target: Vitamin D3 receptor (Homo sapiens) (UniProt P11473); assay: qHTS assay for small molecule agonists of vitamin D receptor signaling (AID 588543; calls by dose curve)
# Vitamin D3 receptor (Homo sapiens), sequence (P11473 whole entry, looked up): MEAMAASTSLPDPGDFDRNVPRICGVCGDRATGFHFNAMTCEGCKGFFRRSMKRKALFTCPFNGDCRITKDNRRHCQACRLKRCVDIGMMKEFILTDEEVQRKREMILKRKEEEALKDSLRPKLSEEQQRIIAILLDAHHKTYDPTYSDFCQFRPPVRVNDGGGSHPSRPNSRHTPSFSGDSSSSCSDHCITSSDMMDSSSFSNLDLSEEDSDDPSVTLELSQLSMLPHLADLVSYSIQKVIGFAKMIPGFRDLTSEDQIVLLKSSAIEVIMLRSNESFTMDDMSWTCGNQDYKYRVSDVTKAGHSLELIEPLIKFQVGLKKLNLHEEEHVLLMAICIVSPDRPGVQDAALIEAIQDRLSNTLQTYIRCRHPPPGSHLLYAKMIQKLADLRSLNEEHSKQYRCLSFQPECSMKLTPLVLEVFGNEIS
# Procedure, shortened: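 VDR-UAS-bla HEK293T cells, 2000/well, 2% charcoal-stripped FBS; compound titration 16 h at 37 C; CCF4 beta-lactamase ratio read. Normalized to 50 nM 1-alpha,25-dihydroxyvitamin D3 (100%) and DMSO; Hill fit gives EC50, efficacy.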
# [7] = qHTS assay for small molecule agonists of retinoid X receptor alpha signaling (AID 588544); conditions: HEK293T RXRa-UAS-bla, beta-lactamase reporter, 18 h; 530 nm emission
# [8] = molecular target: Estrogen receptor (Homo sapiens) (UniProt P03372); assay: qHTS assay for small molecule agonists of estrogen receptor alpha signaling (AID 588514; calls by dose curve; further: nearly all actives have a fitted effect of over 70% in size)
# Estrogen receptor (Homo sapiens), sequence (P03372 whole entry, looked up): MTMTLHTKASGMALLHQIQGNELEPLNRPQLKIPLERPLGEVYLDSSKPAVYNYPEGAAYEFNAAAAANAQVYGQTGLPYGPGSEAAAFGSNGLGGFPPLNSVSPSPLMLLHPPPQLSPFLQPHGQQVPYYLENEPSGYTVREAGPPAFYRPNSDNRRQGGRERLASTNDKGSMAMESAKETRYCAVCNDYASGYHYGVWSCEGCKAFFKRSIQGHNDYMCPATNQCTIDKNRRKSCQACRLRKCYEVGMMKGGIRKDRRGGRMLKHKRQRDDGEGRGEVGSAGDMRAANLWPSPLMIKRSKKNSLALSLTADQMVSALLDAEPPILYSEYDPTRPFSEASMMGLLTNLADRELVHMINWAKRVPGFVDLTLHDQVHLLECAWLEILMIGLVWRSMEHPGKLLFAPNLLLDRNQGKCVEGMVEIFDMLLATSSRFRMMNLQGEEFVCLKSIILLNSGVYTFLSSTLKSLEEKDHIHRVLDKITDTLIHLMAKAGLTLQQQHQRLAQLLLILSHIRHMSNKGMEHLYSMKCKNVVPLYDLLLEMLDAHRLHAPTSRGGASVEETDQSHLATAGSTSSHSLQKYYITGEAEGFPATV
# Procedure, shortened: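 Read-out: CCF4 fluorescence from a beta-lactamase reporter in ER-alpha-UAS-bla HEK 293 cells after 18 hrs of compound exposure at 37 C. Normalized to 20 nM 17-beta-estradiol (100%) and DMSO (0%).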
# [9] = molecular target: Glucocorticoid receptor (Homo sapiens) (UniProt P04150); assay: qHTS assay for small molecule antagonists of glucocorticoid receptor signaling (AID 588533; active means well fitted inhibition curve with a large enough effect in the signal ratio, with a control signal flat, not every such curve was filed as active; the % refers to the signal ratio; further: potency means the concentration at half of the fitted maximal effect)
# Procedure, shortened: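 Antagonist-mode qHTS: compound titrations added to GRE-bla HeLa cells, then dexamethasone 2 nM final; 18 h, 37 C. CCF4 FRET fluorescence normalized to dexamethasone and DMSO; IC50 from Hill fit.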
# [10] = qHTS assay for small molecule antagonists of peroxisome proliferator-activated receptor delta signaling (AID 588535; active means well fitted inhibition curve with a large enough effect in the signal ratio, with a control signal flat, not every such curve was filed as active; the % refers to the signal ratio;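 on max response: cells co-treated with a PPAR-delta agonist as stimulator during compound exposure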); conditions: HEK293T PPARd-UAS-bla, beta-lactamase FRET ratio, 18 h; 460 nm channel
# Procedure, shortened: (§1)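 Beta-lactamase reporter read-out (405 nm excitation, 460/530 nm emission) after CCF4 loading for 2 hrs at RT. HEK293T PPAR-delta-UAS-bla cells, 2% charcoal/dextran FBS, compounds for 18 hrs at 37 C. Hill fit gave IC50 and efficacy.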
# [11] = molecular target: Peroxisome proliferator-activated receptor delta (Homo sapiens) (UniProt Q03181); assay: as above
# Peroxisome proliferator-activated receptor delta (Homo sapiens), sequence (Q03181 whole entry, looked up): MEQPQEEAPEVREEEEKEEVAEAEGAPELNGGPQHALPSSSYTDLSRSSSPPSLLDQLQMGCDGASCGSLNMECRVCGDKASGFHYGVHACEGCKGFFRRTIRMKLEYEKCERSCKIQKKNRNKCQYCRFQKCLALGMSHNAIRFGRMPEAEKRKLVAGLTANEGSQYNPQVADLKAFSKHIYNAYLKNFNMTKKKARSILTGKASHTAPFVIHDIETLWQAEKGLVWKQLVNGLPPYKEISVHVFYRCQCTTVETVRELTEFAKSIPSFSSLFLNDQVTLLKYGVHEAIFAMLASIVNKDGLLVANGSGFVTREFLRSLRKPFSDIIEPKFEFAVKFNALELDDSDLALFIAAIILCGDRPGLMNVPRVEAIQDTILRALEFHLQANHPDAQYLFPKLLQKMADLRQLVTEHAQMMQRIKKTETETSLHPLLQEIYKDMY
# Procedure, shortened: as §1
# [12] = molecular target: Peroxisome proliferator-activated receptor gamma (Homo sapiens) (UniProt P37231); assay: qHTS assay for small molecule agonists of peroxisome proliferator-activated receptor gamma signaling (AID 588536; active means well fitted curve in the direction sought with a large enough effect in the signal ratio, with a control signal flat, not every such curve was filed as active; the % refers to the signal ratio)
# Peroxisome proliferator-activated receptor gamma (Homo sapiens), sequence (P37231 whole entry, looked up): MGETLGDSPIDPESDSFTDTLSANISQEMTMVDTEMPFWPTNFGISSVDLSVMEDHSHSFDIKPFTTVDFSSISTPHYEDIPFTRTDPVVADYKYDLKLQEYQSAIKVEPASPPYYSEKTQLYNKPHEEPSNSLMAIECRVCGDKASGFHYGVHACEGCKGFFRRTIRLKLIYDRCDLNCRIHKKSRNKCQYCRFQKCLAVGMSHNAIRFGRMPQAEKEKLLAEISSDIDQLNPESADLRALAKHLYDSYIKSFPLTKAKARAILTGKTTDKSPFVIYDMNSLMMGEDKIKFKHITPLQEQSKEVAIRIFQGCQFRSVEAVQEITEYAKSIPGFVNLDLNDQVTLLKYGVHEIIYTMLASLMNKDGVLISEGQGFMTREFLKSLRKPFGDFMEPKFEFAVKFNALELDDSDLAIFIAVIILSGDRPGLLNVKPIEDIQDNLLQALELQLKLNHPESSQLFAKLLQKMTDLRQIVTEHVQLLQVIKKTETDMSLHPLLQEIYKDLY
# Procedure, shortened: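 Using GeneBLAzer HEK293 cells, response was quantified by CCF4 fluorescence and normalized between basal DMSO (0%) and rosiglitazone 2 uM (100%); curves yielded half-maximal stimulation concentration and efficacy.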
# [13] = molecular target: Peroxisome proliferator-activated receptor gamma (Homo sapiens) (UniProt P37231); assay: qHTS assay for small molecule antagonists of peroxisome proliferator-activated receptor gamma signaling (AID 588537; active means well fitted inhibition curve with a large enough effect in the signal ratio, with a control signal flat, not every such curve was filed as active; the % refers to the signal ratio;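 further: reporter cells co-stimulated with 50 nM rosiglitazone agonist during compound treatment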)
# Procedure, shortened: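 Read-out: CCF4 fluorescence (ex 405, em 460/530 nm) after 2 h at RT. Cells were HEK293 carrying a UAS-bla reporter and treated 16 h at 37 C with compound plus rosiglitazone (50 nM final). Normalized to rosiglitazone and DMSO.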
# [14] = molecular target: Vitamin D3 receptor (Homo sapiens) (UniProt P11473); assay: qHTS assay for small molecule antagonists of vitamin D receptor signaling (AID 588541; calls by dose curve;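 further: receptor activated by calcitriol during compound treatment; series mostly up to about 77 µM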)
# Procedure, shortened: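 VDR-UAS-bla HEK293T cells in 2% charcoal-stripped FBS were stimulated with 1-alpha,25-dihydroxyvitamin D3 (3 nM final) plus compound for 16 h at 37 C. The beta-lactamase CCF4 readout was normalized to 50 nM agonist and DMSO, and Hill fits gave IC50.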
# [15] = molecular target: Thyroid hormone receptor beta (Homo sapiens) (UniProt P10828); assay: qHTS assay for small molecule agonists of thyroid hormone receptor beta signaling (AID 588545; calls by dose curve)
# Thyroid hormone receptor beta (Homo sapiens), sequence (P10828 whole entry, looked up): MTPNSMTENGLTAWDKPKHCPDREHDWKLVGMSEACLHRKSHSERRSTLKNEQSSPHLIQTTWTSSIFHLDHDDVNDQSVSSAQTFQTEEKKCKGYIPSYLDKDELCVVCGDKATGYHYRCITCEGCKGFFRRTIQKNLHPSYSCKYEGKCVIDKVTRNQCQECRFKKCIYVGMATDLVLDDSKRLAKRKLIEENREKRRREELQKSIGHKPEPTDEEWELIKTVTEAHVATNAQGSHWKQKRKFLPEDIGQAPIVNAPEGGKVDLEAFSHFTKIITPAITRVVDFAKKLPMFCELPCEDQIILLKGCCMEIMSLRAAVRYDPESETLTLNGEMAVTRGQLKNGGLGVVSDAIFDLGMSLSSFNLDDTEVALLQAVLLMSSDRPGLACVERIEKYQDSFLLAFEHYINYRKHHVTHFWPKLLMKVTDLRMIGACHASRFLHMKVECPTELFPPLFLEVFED
# Procedure, shortened: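 Compounds were tested as agonists in TR-UAS-bla-GripTite HEK 293 cells. After 18 hrs at 37 C, CCF4 substrate was added and fluorescence read after 2 hrs at room temperature.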
# [16] = molecular target: DNA dC->dU-editing enzyme APOBEC-3G (Homo sapiens) (UniProt Q9HC16); assay: qHTS for inhibitors of Vif-A3G interactions: Validation (AID 588379)
# DNA dC->dU-editing enzyme APOBEC-3G (Homo sapiens), sequence (Q9HC16 whole entry, looked up): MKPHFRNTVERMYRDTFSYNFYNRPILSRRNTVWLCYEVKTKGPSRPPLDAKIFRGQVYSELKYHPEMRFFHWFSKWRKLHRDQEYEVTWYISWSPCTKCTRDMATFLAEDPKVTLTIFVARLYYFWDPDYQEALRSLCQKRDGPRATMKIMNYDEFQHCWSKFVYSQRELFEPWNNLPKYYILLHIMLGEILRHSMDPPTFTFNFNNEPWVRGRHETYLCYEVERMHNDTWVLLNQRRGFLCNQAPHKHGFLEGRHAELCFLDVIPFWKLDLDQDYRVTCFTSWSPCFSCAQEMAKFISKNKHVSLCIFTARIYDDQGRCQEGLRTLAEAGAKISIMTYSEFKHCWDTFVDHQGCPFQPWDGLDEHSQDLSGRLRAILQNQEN
# Procedure, shortened: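 Yellow fluorescence (Ex 488, Em 500-530) of Vif-coexpressing HeLa A3G-eYFP cells, scanned by Acumen cytometer, reports blocked A3G degradation. Cells plated at 700/well overnight at 37 deg C before compound addition, then a further overnight compound incubation at 37 deg C.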
# [17] = molecular target: Estrogen receptor (Homo sapiens) (UniProt P03372); assay: qHTS assay for small molecule antagonists of estrogen receptor alpha signaling (AID 588513; active means well fitted curve in the direction sought with a large enough effect in the signal ratio, with a control signal flat, not every such curve was filed as active; the % refers to the signal ratio)
# Procedure, shortened: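 ER-alpha-UAS-bla GripTite HEK 293 cells in 2% charcoal/dextran-treated FBS medium; compounds titrated (1:2, duplicate), then stimulated with 0.5 nM 17-beta-estradiol for 18 h at 37C. CCF4 beta-lactamase fluorescence; Hill-fit IC50 and efficacy.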
smiles,measurement,setting,value
Nc1c2c(nc3ccccc13)CCCC2O (centres undefined),outcome,[1],inactive
same,Potency,[2],inactive
same,Potency,[3],inactive
same,Potency,[4],inactive
NC(=O)c1cn(Cc2c(F)cccc2F)nn1,outcome,[1],inactive
same,Potency,[2],inactive
same,Potency,[3],inactive
same,Potency,[4],inactive
Cc1cccc(C)c1NC(=O)C(C)N (centres undefined),outcome,[1],inactive
same,Potency,[2],inactive
same,Potency,[3],inactive
same,Potency,[4],inactive
CCN(CC)CCNC(=O)c1ccc(NC(C)=O)cc1,outcome,[1],inactive
same,Potency,[2],inactive
same,Potency,[3],inactive
same,Potency,[4],inactive
COc1ccc(CCN(C)CCCC(C#N)(c2cc(OC)c(OC)c(OC)c2)C(C)C)cc1OC (centres undefined),outcome,[1],inactive
same,Potency,[2],inactive
CCN(Cc1ccncc1)C(=O)C(CO)c1ccccc1 (centres undefined),outcome,[1],inactive
same,Potency,[2],inactive
same,Potency,[3],inactive
same,Potency,[4],inactive
CN(C)C/C=C(/c1ccc(Br)cc1)c1cccnc1,outcome,[1],inactive
same,Potency,[2],inactive
CCN(CC)CCCN(c1ccccc1)C1Cc2ccccc2C1,outcome,[1],inactive
same,Potency,[2],inactive
Fc1ccc(C(c2ccc(F)cc2)N2CCN(C/C=C/c3ccccc3)CC2)cc1,outcome,[1],inactive
CC(=O)[C@]1(O)Cc2c(O)c3c(c(O)c2[C@@H](O[C@H]2C[C@H](N)[C@H](O)[C@H](C)O2)C1)C(=O)c1ccccc1C3=O,outcome,[1],inactive
same,Potency,[2],50.1 µM (active) and 39.8 µM (active)
CCOC(=O)C1=C(C)NC(C)=C(C(=O)OC)C1c1cccc(Cl)c1Cl (centres undefined),outcome,[1],inactive
C=CCc1ccccc1OCC(O)CNC(C)C (centres undefined),outcome,[1],inactive
same,Potency,[2],inactive
same,Potency,[3],inactive
CCO/C([O-])=N/c1c[n+](N2CCOCC2)no1,outcome,[1],inactive
same,Potency,[2],inactive
same,Potency,[3],inactive
same,Potency,[4],inactive
CCc1cccc(N(C)C(N)=Nc2cccc3ccccc23)c1,outcome,[1],inactive
same,Potency,[2],inactive
CC(C)NNC(=O)c1ccncc1,outcome,[1],inactive
same,Potency,[2],inactive
same,Potency,[3],inactive
same,Potency,[4],inactive
CCCCNc1ccc(C(=O)OCCN(C)C)cc1,outcome,[1],inactive
same,Potency,[2],inactive
same,Potency,[3],inactive
same,Potency,[4],inactive
CC(=O)OC(C)C[N+](C)(C)C (centres undefined),outcome,[1],inactive
same,Potency,[2],inactive
same,Potency,[3],inactive
same,Potency,[4],inactive
CNCCC(Oc1ccccc1OC)c1ccccc1 (centres undefined),outcome,[1],inactive
same,Potency,[2],inactive
same,Potency,[3],inactive
CN(C)CCCN1c2ccccc2Sc2ccc(C(F)(F)F)cc21,outcome,[1],inactive
CC(C)(C)NCC(O)c1cc(O)cc(O)c1 (centres undefined),outcome,[1],inactive
same,Potency,[2],inactive
same,Potency,[3],inactive
same,Potency,[4],inactive
NC(=O)c1ncn([C@@H]2O[C@H](CO)[C@@H](O)[C@H]2O)c1O,outcome,[1],inactive
same,Potency,[2],inactive
same,Potency,[3],inactive
same,Potency,[4],inactive
COCCCC/C(=N\OCCN)c1ccc(C(F)(F)F)cc1,outcome,[1],inactive
same,Potency,[2],inactive
same,Potency,[3],inactive
NC(N)=N/N=C/c1c(Cl)cccc1Cl,outcome,[1],inactive
same,Potency,[2],inactive
CNCCCN1c2ccccc2CCc2ccccc21,outcome,[1],inactive
same,Potency,[2],inactive
CN(C)CCCN1c2ccccc2Sc2ccccc21,outcome,[1],inactive
same,Potency,[2],inactive
CN1CCN(C2=Nc3ccccc3Oc3ccc(Cl)cc32)CC1,outcome,[1],inactive
same,Potency,[2],inactive
Cc1ccc(/C(=C\CN2CCCC2)c2ccccn2)cc1,outcome,[1],inactive
same,Potency,[2],inactive
same,Potency,[3],inactive
same,Potency,[4],inactive
CCNC(=O)N1CCN(CCCC(c2ccc(F)cc2)c2ccc(F)cc2)CC1,outcome,[1],inactive
same,Potency,[2],inactive
OCCN1CCN(CCCN2c3ccccc3C=Cc3ccccc32)CC1,outcome,[1],inactive
same,Potency,[2],inactive
CCCC(C(=O)OCCN(CC)CC)(c1ccccc1)c1ccccc1,outcome,[1],inactive
same,Potency,[2],inactive
same,Potency,[3],inactive
same,Potency,[4],inactive
COC(=O)C1=C(C)NC(C)=C(C(=O)OC(C)(C)CN(C)CCC(c2ccccc2)c2ccccc2)C1c1cccc([N+](=O)[O-])c1 (centres undefined),outcome,[1],inactive
CCn1ccnc1CC1COc2ccccc2O1 (centres undefined),outcome,[1],inactive
same,Potency,[2],inactive
same,Potency,[3],inactive
same,Potency,[4],inactive
CCC(=O)c1ccc2c(c1)N(CCCN(C)C)c1ccccc1S2,outcome,[1],inactive
same,Potency,[2],inactive
CO[C@@]1(NC(=O)CSCC#N)C(=O)N2C(C(=O)O)=C(CSc3nnnn3C)CS[C@@H]21,outcome,[1],inactive
same,Potency,[2],inactive
same,Potency,[3],inactive
same,Potency,[4],inactive
OC(CCN1CCCCC1)(c1ccccc1)C1CCCCC1 (centres undefined),outcome,[1],inactive
same,Potency,[2],inactive
CC(=O)[C@@]1(O)CC[C@H]2[C@@H]3CCC4=CC(=O)CC[C@]4(C)[C@H]3CC[C@@]21C,outcome,[1],inactive
same,Potency,[2],inactive
same,Potency,[3],inactive
same,Potency,[4],inactive
same,activation,[5],1.8% (inactive)
same,outcome,[6],inactive
same,max response,[7],13.3%
O=C(CCNNC(=O)c1ccncc1)NCc1ccccc1,outcome,[1],inactive
same,Potency,[2],inactive
same,Potency,[4],inactive
CCCCCN(CCCCC)C(=O)C(CCC(=O)O)NC(=O)c1ccc(Cl)c(Cl)c1 (centres undefined),outcome,[1],inactive
same,Potency,[2],inactive
same,Potency,[4],inactive
C[C@]12CCC(=O)C=C1CC[C@@H]1[C@@H]2C(=O)C[C@@]2(C)[C@H]1CC[C@]2(O)C(=O)CO,outcome,[1],inactive
same,Potency,[2],inactive
same,Potency,[3],inactive
same,Potency,[4],inactive
same,Potency,[8],inactive
same,activation,[5],-0.667% (inactive)
same,Potency,[9],28.2 µM (active)
same,max response,[10],10.6%
same,outcome,[11],inactive
same,outcome,[12],inactive
same,outcome,[13],inactive
same,outcome,[14],inactive
same,outcome,[6],inactive
same,max response,[7],17.3%
same,Potency,[15],inactive
CCN1CCc2nc(N)oc2CC1,outcome,[1],inactive
same,Potency,[2],inactive
same,Potency,[4],inactive
Cc1nc2c([nH]1)c(=O)n(C)c(=O)n2Cc1ccco1,outcome,[1],inactive
same,Potency,[2],inactive
same,Potency,[4],inactive
CC1=NS(=O)(=O)c2cc(Cl)ccc2N1,outcome,[1],inactive
same,Potency,[2],inactive
same,Potency,[3],inactive
same,Potency,[4],inactive
same,outcome,[16],inactive
C[C@@H](O)[C@H]1C(=O)N2C(C(=O)O)=C(SCCN=CN)C[C@H]12,outcome,[1],inactive
same,Potency,[2],inactive
same,Potency,[4],inactive
CCN(CC)CCNC(=O)c1cc(S(C)(=O)=O)ccc1OC,outcome,[1],inactive
same,Potency,[2],inactive
same,Potency,[4],inactive
C[n+]1cc2c3c(ccc2c2ccc4cc5c(cc4c21)OCO5)OCO3,outcome,[1],inactive
same,Potency,[2],inactive
same,Potency,[4],6.31 µM (active)
NC(=O)N1c2ccccc2C=Cc2ccccc21,outcome,[1],inactive
same,Potency,[2],inactive
same,Potency,[3],inactive
same,Potency,[4],inactive
same,outcome,[17],inactive
same,Potency,[8],inactive
same,max response,[10],34.8%
same,outcome,[11],inactive
same,outcome,[12],inactive
same,outcome,[13],inactive
same,max response,[7],-3.76% and -20.7%
same,Potency,[15],inactive
